This passage reports growth results from PubChem BioAssay (NCI).

Molecules are shown by their SMILES. About 83,000 compounds went through this panel and 20% of them were active in at least one assay; those are over-represented in the sample as a whole.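 Growth was measured after 48 h exposure to one concentration of compound in 96-well plates. Values under 10 count as active.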 Unmarked numbers belong to inactive results. Calls of active or inactive are those of the source.

Common to all, as to experiment: NCI-60 one-dose screen, 48 h (100 = growth as untreated, 0 = no growth, -100 = all killed)
Settings in all cases: 10 µM unless noted

The subject of test [1] is T-47D breast.
Test [2] relates to BT-549 breast.
The subject of test [3] is MDA-MB-435 melanoma.
The subject of test [4] is SW-620 colon.
For test [5], the system named is MCF7 breast.
Test [6] relates to HCT-116 colon.
Test [7] relates to HCC-2998 colon.
The test system of test [8] is KM12 colon.

Regarding `CCOC(=O)c1c(C)nc2ccccc2c1/C=C/c1cccs1`, the growth in test [1] was 17.4%; in test [2] it was 77.4%; in test [3] it was 88.7%; in test [4] it was 91.9%; in test [5], 39.5%; in test [6], 61.3%. Also, the values for the growth in test [7] and in test [8] were 79.4% and 77.8%, respectively.
Turning to `CN1CCN(Cc2ccc(NC(=O)c3cncc(C#Cc4cnc(N)c5ccc(F)cc45)c3)cc2C(F)(F)F)CC1`, the growth in test [1] is 43.5%; in test [2] it was 42%; in test [3], 19.3%; in test [4], -64.4% (active); in test [5], 13.2%; in test [6], -90.9% (active). In addition, the growth in test [7] was 34.8%; in test [8], 7.82% (active).
Turning to `CC1(C)OB(O)c2cc(-c3nc4ccc5[nH]ncc5c4c4c3CCCC4)ccc21`, the growth was 34.9% in test [1]; 74.9% in test [2]; 48.8% in test [3]; 59.4% in test [4]; 44.1% in test [5]; 22.7% in test [6]. Moreover, the growth in test [7] is 82.9%; in test [8], 38.7%.
On to `Nc1[nH]n2cc(-c3ccc(F)cc3)nc2c1N=Nc1ccc(S(N)(=O)=O)cc1`, for which the growth in test [1] is 77.8%; in test [2], 73.9%; in test [3] it was 78.4%; in test [4], 76.7%; in test [5] it was 87.7%; in test [6], 62.7%. Also, the growth was 90.8% in test [7] and 73.1% in test [8].
Consider `CN(C)CCCC1(c2ccc(F)cc2)OCc2cc(-c3cc4ccccc4s3)ccc21` (configuration not stated), for which the growth is -2.98% (active) in test [1]; 80.1% in test [2]; -84.4% (active) in test [3]; -70% (active) in test [4]; -53.5% (active) in test [5]; -80.6% (active) in test [6]. The growth in test [7] is -78.4% (active); in test [8], -72.1% (active).
Take `C[n+]1ccc(CCc2c[nH]c3ccccc23)cc1`: the growth in test [1] is 72.6%; in test [2] it was 98.2%; in test [3], 104%; in test [4], 100%; in test [5], 93.2%; in test [6] it was 97.2%. For the same compound, the growth in test [7] is 92.6%; in test [8], 70.8%.
Turning to `COc1cc(OC)c(C(=O)C(CN(C)C)CN(C)C)cc1OC`, the growth is -17.6% (active) in test [1]; 74.5% in test [2]; 80.9% in test [3]; -83.3% (active) in test [4]; 10.6% in test [5]; -65.6% (active) in test [6]. For the same compound, the growth in test [7] was 110%; in test [8], 111%.
In the case of `O=S(=O)(Oc1ccc(Br)cc1)c1ccc(Cl)cc1`, the growth is 88.5% in test [1]; 99.8% in test [2]; 104% in test [3]; 102% in test [4]; 91.7% in test [5]; 98.6% in test [6]. The growth in test [7] is 83.2%; in test [8], 99.3%.
As for `CN(CCCNC(=O)Cc1ccc2ccc3cccc4ccc1c2c34)CCCNc1cc(-c2ccc3ccccc3c2)nc2ccccc12`, the growth in test [1] was -67% (active); in test [2], -4.41% (active); in test [3], -63.4% (active); in test [4] it was -69.4% (active); in test [5], -86.2% (active); in test [6] it was -85.4% (active). The growth is -89.1% (active) in test [7] and -80% (active) in test [8].
For the compound `CC(C)N1C(=O)/C(=c2\sc3n(c2=O)C2C(NN=3)N(C)C(=O)N2C)c2ccccc21` (configuration not stated), the growth in test [1] was 64.8%; in test [2] it was 72.1%; in test [3], -21.2% (active); in test [4], 29.6%; in test [5] it was 21.4%; in test [6] it was 51.4%. In addition, the growth was 78.8% in test [7] and 44.2% in test [8].
Take `COc1ccc(/C=C/c2c(C(=O)/C=C/c3ccccc3)c(C)nc3ccccc23)cc1`: the growth is 12.9% in test [1]; 31.4% in test [2]; -33% (active) in test [3]; 2% (active) in test [4]; 12.8% in test [5]; -70.1% (active) in test [6]. Further, the results for the growth in test [7] and in test [8] were 12.3% and 3.01% (active), respectively.
`COc1ccc(-c2nc(-c3cn(C)c4ncccc34)cs2)cc1`: the growth was -6.67% [100 µM] (active) in test [1]; -30.1% [100 µM] (active) in test [2]; -43.6% [100 µM] (active) in test [3]; 10.8% [100 µM] in test [4]; -17.8% [100 µM] (active) in test [5]; -75.3% [100 µM] (active) in test [6]. Moreover, the growth in test [7] is -9.69% [100 µM] (active); in test [8], 3.74% [100 µM] (active).
Consider `O=C(N=Nc1c(O)[nH]c2ccccc12)Nc1ccc(F)cc1`, for which the growth is 66.2% in test [1]; 89.6% in test [2]; 98.3% in test [3]; 89.4% in test [4]; 71.3% in test [5]; 82% in test [6]. Besides, the growth in test [7] is 100%; in test [8], 85.5%.
Turning to `CN(CCCNC(=O)CCOCCOCCOCCNC(=O)Cc1ccc2ccc3cccc4ccc1c2c34)CCCNc1cc(-c2ccc3ccccc3c2)nc2ccccc12`, the growth in test [1] is -80.9% (active); in test [2], -83.6% (active); in test [3], -79.6% (active); in test [4], -79.6% (active); in test [5] it was -82.3% (active); in test [6] it was -98.2% (active). Besides, the growth in test [7] was -87.4% (active); in test [8] it was -86.6% (active).
